In article PMC4336329 (PLoS ONE, 2015):
Out of some 310,000 compounds screened, about 14,000 (4.5%) showed an effect of 50% or more. Effects have a minus sign here. Only a selection was taken, and strong results are over-represented in it overall.

biological target: human ether-à-go-go-related gene (hERG) potassium channel (human, UniProt Q12809); experiment: primary screen, population patch clamp on CHO cells stably expressing hERG; higher = less effect of the substance
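Further: peak tail current of the secondary pulse compared with the same well before compound.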

Sequence of human ether-à-go-go-related gene (hERG) potassium channel (Q12809 whole entry, looked up): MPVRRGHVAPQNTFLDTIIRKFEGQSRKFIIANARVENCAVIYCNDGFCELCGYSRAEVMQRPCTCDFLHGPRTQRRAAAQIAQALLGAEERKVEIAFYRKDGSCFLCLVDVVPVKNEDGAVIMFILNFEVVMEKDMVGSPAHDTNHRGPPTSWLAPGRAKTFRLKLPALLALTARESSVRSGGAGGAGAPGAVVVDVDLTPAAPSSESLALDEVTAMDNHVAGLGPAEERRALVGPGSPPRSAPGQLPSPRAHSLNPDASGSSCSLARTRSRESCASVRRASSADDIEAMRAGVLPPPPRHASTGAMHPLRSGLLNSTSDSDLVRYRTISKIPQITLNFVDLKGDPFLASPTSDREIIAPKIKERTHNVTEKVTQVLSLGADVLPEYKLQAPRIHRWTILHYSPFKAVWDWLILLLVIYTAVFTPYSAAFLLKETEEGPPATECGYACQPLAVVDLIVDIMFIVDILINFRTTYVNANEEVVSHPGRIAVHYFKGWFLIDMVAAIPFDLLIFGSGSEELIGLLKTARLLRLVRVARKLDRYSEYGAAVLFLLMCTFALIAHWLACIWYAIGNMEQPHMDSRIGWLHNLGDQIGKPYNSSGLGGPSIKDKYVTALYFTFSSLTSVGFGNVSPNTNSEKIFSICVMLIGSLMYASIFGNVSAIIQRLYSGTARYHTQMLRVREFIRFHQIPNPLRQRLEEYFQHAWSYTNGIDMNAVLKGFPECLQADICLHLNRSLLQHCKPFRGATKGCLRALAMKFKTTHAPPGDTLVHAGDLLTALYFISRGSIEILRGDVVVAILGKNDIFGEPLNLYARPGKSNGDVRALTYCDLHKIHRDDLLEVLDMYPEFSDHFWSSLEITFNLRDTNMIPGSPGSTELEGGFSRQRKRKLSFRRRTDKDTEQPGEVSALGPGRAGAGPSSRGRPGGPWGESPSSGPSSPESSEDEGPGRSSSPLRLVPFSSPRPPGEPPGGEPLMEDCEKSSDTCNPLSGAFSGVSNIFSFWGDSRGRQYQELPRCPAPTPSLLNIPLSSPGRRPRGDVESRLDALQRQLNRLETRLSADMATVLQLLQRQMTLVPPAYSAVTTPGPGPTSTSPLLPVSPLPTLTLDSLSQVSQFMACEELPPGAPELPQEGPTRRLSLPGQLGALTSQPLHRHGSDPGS

Row | Structure (SMILES) | hERG current change (%, negative = inhibition) at 10uM [%]
1 | O=C(N/N=C/c1cn(-c2ccccc2)nc1-c1ccc2c(c1)OCCO2)c1ccncc1 | 15.2
2 | OCCC1CN(Cc2cccc3c2OCO3)CCN1Cc1ccccc1 (centres unmarked) | -3.38
3 | O=C(NCCN1CCN(c2ccccc2)CC1)c1cccn2c(=O)c3ccccc3nc12 | -63
4 | O=C(NO)c1ccc(OC(F)F)cc1 | 7.91
5 | COCCNC(=O)CCC1CCN(Cc2cccc(-c3ccc(C)o3)c2)CC1 | -25.3
6 | CC1=NN(C(C#N)c2ccc(F)cc2)C(c2ccccc2)C1 (centres unmarked) | 4.44
7 | COc1ccc2c(c1)O[C@@H](c1cccc(C(F)(F)F)c1)[C@H](OC(=O)NCCc1ccc(OC)c(OC)c1)C2=O | -0.231
8 | COc1ccccc1CC(=O)Nc1cccc(C(=O)Nc2nccs2)c1 | -0.755
9 | O=C(CN1CCOCC1)Nc1ccccc1Cl | -8.73
10 | Cc1c(NC(=O)COC(=O)c2cc(-c3ccc(-c4ccccc4)cc3)nc3ccccc23)c(=O)n(-c2ccccc2)n1C | 28.4
11 | COc1ccc(S(=O)(=O)N2CCN(CC(=O)Nc3ccccc3OC)CC2)cc1 | -5.56
12 | Clc1ccccc1Cn1c(/C=C/c2ccco2)nc2ccccc21 | 13.5
13 | COc1ccc(N2CC(C(=O)NCc3nnnn3-c3ccc(C)c(C)c3)CC2=O)cc1 (centres unmarked) | -19.6
14 | COc1ccc(-c2nc(CN3CCN(Cc4ccccc4)CC3)c(C)o2)cc1 | -42.2
15 | O=C(CCN1CCCCCC1)Nc1ccc2c(c1)OCCO2.O=C(O)C(=O)O | -1.98
16 | CC1CC(C)CN(CCCNC(=O)c2ccc3nc(N4CCCCC4)sc3c2)C1 (centres unmarked) | -47.5
17 | Cc1ccc2c(c1)C1CN(C)CCC1N2S(=O)(=O)c1ccccc1 (centres unmarked) | -32.4
18 | Cc1ccc(-n2c(SCC(=O)NCc3ccco3)nnc2-c2cccnc2)c(C)c1 | -34.4
19 | CCOC(=O)Cn1ccc(NC(=O)COc2ccc(F)cc2F)n1 | -2.52
20 | Cc1c(C)c2ccc(OCC(=O)Nc3ccc(N4CCC(C)CC4)cc3)cc2oc1=O | 14.7
21 | O=C1NC(=O)C(CCc2ccncc2)(CCc2ccncc2)C(=O)N1CCc1ccc(F)cc1 | -68.5

Row | Structure (SMILES) | hERG current change (%, negative = inhibition) at 10uM [%]
22 | O=C1CCCc2nn(-c3ccccc3)nc21 | 11.3
23 | CCN(CC)S(=O)(=O)c1ccc(NC(=O)CNC2CCCCC2)cc1.O=C(O)C(=O)O | -7.08
24 | O=C(O)/C(=C\c1cccc(C(F)(F)F)c1)c1ccc(S(=O)(=O)N2CCCC2)s1 | 5.74
25 | COc1ccc(C(=O)C2CCCN(Cc3cn(C)nc3-c3ccccc3)C2)cc1F (centres unmarked) | -72.4
26 | Cc1ccc(Cl)cc1Nc1nc(-c2sc(NC(=O)c3ccco3)nc2C)cs1 | 3.48
27 | CCN1CCN(c2ccc(NC(C)=O)cc2Cl)CC1 | -1.19
28 | CCCSc1nnc(NC(=O)c2ccco2)s1 | 2.42
29 | OC1CCN(C(c2ccc3ncccc3c2)c2nnnn2C2CCCCC2)CC1 (centres unmarked) | -31.8
30 | CN1CCN(c2cc(-c3ccccc3)nc3cc(-c4ccc(F)cc4)nn23)CC1 | -14.5
31 | COCCCn1cc(C(=O)c2ccccc2OCC(=O)Nc2cccc(F)c2)cc(C#N)c1=O | -35.9
32 | CCCOc1ccc(C2=CSC3=NCCN23)cc1Cl | -67.8
33 | COc1ccc2sc(N(CCCN(C)C)C(=O)c3nc4ccccc4s3)nc2c1.Cl | -5.36
34 | O=C(Nc1ccccc1C(=O)Nc1ccncc1)c1ccc([N+](=O)[O-])cc1 | -4.77
35 | COc1ccc(CN2CCN(C(=O)CC(C)C)CC2)cc1Br | -4.54
36 | Cc1ccc(CS(=O)Cc2ccc(C(=O)NC3CCCCC3)o2)cc1 (centres unmarked) | 2.31
37 | CNC(=O)C(=O)NCCCN1CCOCC1 | 7.92
38 | CCCCCCCCCC(=O)N[C@H](CN1CCOCC1)[C@H](O)c1ccccc1.Cl | -16.6
39 | O=C(O)C1CCCCC1C(=O)NCCCN1CCOCC1 (centres unmarked) | -1.05
40 | O=C(Nc1ccc(Cl)cc1Cl)N1CCN(c2ncccn2)CC1 | -21.1
41 | COc1ccc(OCC(=O)N2CCN(c3nnc(-c4ccc(C)cc4)c4ccccc34)CC2)cc1 | -44.9
42 | CCOc1ccc(-c2n[nH]c(C)c2-c2ccccn2)c(O)c1 | 13.6

Row | Structure (SMILES) | hERG current change (%, negative = inhibition) at 10uM [%]
43 | Cc1ccc(NC(=O)c2c3c(nc4ccccc24)CCC3)cc1 | 2.86
44 | CCn1cc(C(=O)NC2CCCCCC2)c(=O)c2cc(S(=O)(=O)N3CCCCC3)ccc21 | 8.24
45 | COCCCNC(=O)CNC(=S)N(Cc1ccccc1)Cc1cccnc1 | -9.77
46 | COc1cc(C(=O)N2CCN(C(=O)C(Cc3cc(C)ccc3C)NC(C)=O)CC2)cc(OC)c1OC (centres unmarked) | -14.4
47 | Cc1cccc(OCC(=O)N(Cc2nnc(-c3ccccc3Cl)o2)C2CC2)c1 | -54.2
48 | CCC1(c2ccccc2)NC(=S)N(c2ccc(C)cc2)N1 (centres unmarked) | 22
49 | CCCN1CCN(CCCNC(=O)c2ccc3nc(N4CCC(C)CC4)sc3c2)CC1 | -50.7
50 | CCCCNC(=S)NCCN1CCN(C(=S)NCCCC)CC1.Cl | -8.2
51 | COc1ccc(-c2cc(C(=O)OCC(=O)N3CCCC3)c3ccccc3n2)cc1 | -19.1
52 | Cc1ccc(Nc2c(-c3ccc(N4CCOCC4)cc3)nc3ncccn23)cc1C | 7.71
53 | Br.O=C(CN1C2=NCCCN2c2ccccc21)c1cccc(Br)c1 | -71
54 | CC1(C)CC(=O)C2=C(C1)N(c1ccccc1)C(=O)CC2c1ccsc1 (centres unmarked) | -14.4
55 | CCC(C)NS(=O)(=O)c1cccs1 (centres unmarked) | 7.86
56 | COc1ccc(C(=O)C(C)OC(=O)c2nc3nccc(C)n3n2)cc1 (centres unmarked) | 2.98
57 | Cc1cc(SCC(=O)NN=C2CCN(C(C)C)CC2)c(C)cc1Br | -69.4
58 | Cc1ccc(S(=O)(=O)N2CCOCC2)cc1C(=O)NCc1ccccn1 | -0.76
59 | COc1ccc(-c2coc3cc(O)ccc3c2=O)cc1 | -5.05
60 | COC(=O)C(CCCCNC(=O)c1ccc([N+](=O)[O-])cc1)NC(=O)c1ccc([N+](=O)[O-])cc1 (centres unmarked) | -76.3
61 | O=C1CCN(Cc2ccccc2)CCN1[C@H](CSc1ccccc1)Cc1ccccc1 | -72.1
62 | CCN(CC(=O)NCc1ccc(Cl)cc1)C(=O)/C=C/c1ccccc1 | -46
63 | COc1cc(C(=O)Nc2nc(-c3ccc(C)cc3)cs2)ccc1OCC(=O)N1CCOCC1 | -18.9

Row | Structure (SMILES) | hERG current change (%, negative = inhibition) at 10uM [%]
64 | CCOC(=O)N1CCN(C(=O)C2CC(=O)N(c3ccccc3)C2)CC1 (centres unmarked) | 5.31
65 | Nc1nc(Cl)cc(Oc2ccc(Cl)cc2)n1 | 9.29
66 | CC1(C)CC2CC(C)(CN2C(=O)C23CCC(C)(C(=O)C2)C3(C)C)C1 (centres unmarked) | -4.28
67 | CCOc1cc(CNCCCN2CCOCC2)cc(Br)c1OCc1ccccc1Cl.Cl | -64.9
68 | Br.COc1ccc(C2=CSC3=NCCN23)cc1Br | -50.7
69 | CC(C)(C)c1ccc(Cn2c(=O)cnc3ccccc32)cc1 | -4.85
70 | CCn1c(=O)c(CCC(=O)N2CCN(c3ccccn3)CC2)c(C)c2c(C)nn(-c3ccccc3)c21 | -17.8
71 | O=C(COc1ccccc1)N1CCN(C(=O)c2cccs2)CC1 | -13.4
72 | Cc1ccccc1NC(=O)Nc1nc2ccc(S(C)(=O)=O)cc2s1 | -2.53
73 | Br.COc1ccc(C(=O)Cn2c(=N)n(C)c3ccccc32)cc1 | -28.8
74 | COc1ccccc1/C=C1/C(=O)N(c2ccc([N+](=O)[O-])cc2)N=C1C | 12.7
75 | Cc1ccc(C)c(Cn2nnc3c(=O)[nH]c(C4CCN(C(=O)c5cccs5)CC4)nc32)c1 | -66.5
76 | C=CCn1c(=N)c(C#N)cc2c(=O)n3ccccc3nc21 | -35.3
77 | NC(=O)CCn1c(C(=O)c2cc(Cl)c(N)c(Cl)c2)c2ccccc2[n+]1[O-] | 17.9
78 | Cc1ccc(S(=O)(=O)N2CCN(c3ccc(N4CCOCC4)nn3)CC2)cc1[N+](=O)[O-] | -4.74
79 | CCCCOc1ccc(-c2nnc(N)s2)cc1 | 2.84
80 | CC(=C/c1ccccc1)/C=C1/SC(N2CCOCC2)=NC1=O | -20.1
81 | C/C(=C\c1ccccc1)CN1CCN(c2ccccc2F)CC1 | 5.01
82 | O=C(Nc1cccc(Cl)c1)N1CCCC1 | 5.7
83 | COc1ccc(OC)c(C2=CC(=O)C[C@H](c3ccc4c(c3)OCO4)C2)c1 | -10.6
